{"source": "paper PMC4336329", "about": "(PLoS ONE, 2015)", "note": "Screen size: about 310,000 compounds; about 14,000 (4.5%) showed an effect of 50% or more. The effect is printed as a negative number. This excerpt belongs to a sample that is enriched for strong results.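 Further: peak tail current of the secondary pulse compared with the same well before compound.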", "data": [{"target": "human ether-à-go-go-related gene (hERG) potassium channel (human, UniProt Q12809)", "sequence (Q12809 whole entry, looked up)": "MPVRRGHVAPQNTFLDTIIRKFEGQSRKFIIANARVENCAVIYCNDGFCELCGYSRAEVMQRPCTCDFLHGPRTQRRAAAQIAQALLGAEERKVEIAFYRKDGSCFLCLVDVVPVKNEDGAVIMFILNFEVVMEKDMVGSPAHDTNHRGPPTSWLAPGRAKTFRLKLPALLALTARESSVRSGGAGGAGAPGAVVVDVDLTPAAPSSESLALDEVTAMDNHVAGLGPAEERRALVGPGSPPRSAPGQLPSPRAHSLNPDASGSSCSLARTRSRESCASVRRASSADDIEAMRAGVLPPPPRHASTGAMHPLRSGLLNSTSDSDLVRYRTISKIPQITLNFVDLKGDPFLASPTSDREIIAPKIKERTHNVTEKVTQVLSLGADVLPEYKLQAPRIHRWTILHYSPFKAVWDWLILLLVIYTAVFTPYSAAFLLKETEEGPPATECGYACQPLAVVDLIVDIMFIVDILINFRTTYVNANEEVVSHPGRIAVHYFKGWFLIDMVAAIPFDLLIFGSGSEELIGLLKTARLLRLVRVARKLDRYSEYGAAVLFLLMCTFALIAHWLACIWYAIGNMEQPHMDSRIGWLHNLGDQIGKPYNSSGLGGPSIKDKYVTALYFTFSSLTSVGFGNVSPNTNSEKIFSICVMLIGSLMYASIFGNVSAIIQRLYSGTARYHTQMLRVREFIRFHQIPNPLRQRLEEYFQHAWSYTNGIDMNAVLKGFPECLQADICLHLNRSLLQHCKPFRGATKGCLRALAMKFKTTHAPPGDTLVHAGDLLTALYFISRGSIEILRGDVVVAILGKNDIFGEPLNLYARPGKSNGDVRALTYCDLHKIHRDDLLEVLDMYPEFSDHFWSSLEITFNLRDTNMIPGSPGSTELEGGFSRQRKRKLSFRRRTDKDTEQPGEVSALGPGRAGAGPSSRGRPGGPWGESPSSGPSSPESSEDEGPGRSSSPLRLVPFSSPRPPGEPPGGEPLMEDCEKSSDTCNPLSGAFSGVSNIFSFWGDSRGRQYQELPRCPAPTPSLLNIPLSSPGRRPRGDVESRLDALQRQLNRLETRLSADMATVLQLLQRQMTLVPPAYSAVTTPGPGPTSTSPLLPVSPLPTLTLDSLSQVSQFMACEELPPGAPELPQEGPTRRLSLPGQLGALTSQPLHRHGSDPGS", "test": "primary screen, population patch clamp on CHO cells stably expressing hERG; higher = less effect of the substance", "units": {"hERG current change (%, negative = inhibition) at 10uM": "%"}, "values": [{"smiles": "C#Cc1ccc([C@@H]2C=C(C(=O)NC3CC3)O[C@H](OCC)[C@H]2CCCO)cc1", "hERG current change (%, negative = inhibition) at 10uM": -35.2}, {"smiles": "CCOc1ccccc1Cn1c(=O)oc2ccc(C)cc21", "hERG current change (%, negative = inhibition) at 10uM": 11.1}, {"smiles": "CC(C)[C@H](NC(=O)C1CCN(S(=O)(=O)c2ccc(F)cc2)CC1)C(=O)N1CCCCCC1", "hERG current change (%, negative = inhibition) at 10uM": 5.18}, {"smiles": "CCOC(=O)C1(CC2CCCCO2)CCN(S(=O)(=O)c2cccc(F)c2)CC1", "note": "(stereo not shown)", "hERG current change (%, negative = inhibition) at 10uM": 29.8}, {"smiles": "COc1ccccc1OCCNC(=O)C(=O)c1c[nH]c2ccccc12", "hERG current change (%, negative = inhibition) at 10uM": 5.02}, {"smiles": "Cc1ccc(C)c(S(=O)(=O)N2CCN(C(=O)CCNC(=O)c3ccc(Br)cc3)CC2)c1", "hERG current change (%, negative = inhibition) at 10uM": -33.4}, {"smiles": "Cc1noc(C)c1CSCC(=O)Nc1cc(Cl)ccc1N1CCCCC1", "hERG current change (%, negative = inhibition) at 10uM": 1.96}, {"smiles": "O=C(NCc1cccnc1)C(=O)NCC1CCCO1", "note": "(stereo not shown)", "hERG current change (%, negative = inhibition) at 10uM": 21.5}, {"smiles": "Cc1nnc(NC(=O)/C=C/c2ccco2)s1", "hERG current change (%, negative = inhibition) at 10uM": 26.3}, {"smiles": "COc1ccccc1CC(=O)N1CCC(CCC(=O)NC2CC2)CC1", "hERG current change (%, negative = inhibition) at 10uM": 13.8}, {"smiles": "CCOC(=O)C1CCN(Cc2cnc(Oc3ccc(N)cc3)s2)CC1", "hERG current change (%, negative = inhibition) at 10uM": -10.6}, {"smiles": "COc1cc2occc2c2oc(=O)ccc12", "hERG current change (%, negative = inhibition) at 10uM": 0.24}, {"smiles": "Cc1ccc2nc(CSc3nnc(Cc4cccs4)n3C3CCCCC3)cc(=O)n2c1", "hERG current change (%, negative = inhibition) at 10uM": -15.6}, {"smiles": "C=CCNc1nc(NCCN2CCOCC2)nc(N2CCOCC2)n1", "hERG current change (%, negative = inhibition) at 10uM": 18.6}, {"smiles": "COc1ccc(Cn2c(-c3ccco3)nc3c(c(=O)c4ccccc4n3C)c2=O)cc1", "hERG current change (%, negative = inhibition) at 10uM": -35.3}, {"smiles": "COc1ccc(-c2[nH]ncc2-c2nc(C)cs2)c(O)c1", "hERG current change (%, negative = inhibition) at 10uM": 13.5}, {"smiles": "Cc1ccc(Cn2c(=N)c(C(=O)NCC3CCCO3)cc3c(=O)n4cccc(C)c4nc32)cc1", "note": "(stereo not shown)", "hERG current change (%, negative = inhibition) at 10uM": -81.5}, {"smiles": "CC(Sc1nnc(COc2ccc(Cl)cc2)n1Cc1ccccc1)C(=O)O", "note": "(stereo not shown)", "hERG current change (%, negative = inhibition) at 10uM": 3.06}, {"smiles": "CCn1cc(C(=O)N2CC(C)CC(C)C2)c(=O)c2cc(S(=O)(=O)N3CCCC3)ccc21", "note": "(stereo not shown)", "hERG current change (%, negative = inhibition) at 10uM": 6.81}, {"smiles": "COc1ccc(N2CC(O)(c3ccc(OC(F)F)cc3)[N+]3=C2CCCC3)cc1.[Br-]", "note": "(stereo not shown)", "hERG current change (%, negative = inhibition) at 10uM": -70}, {"smiles": "CCOC(=O)c1ccc(NC(=S)N(CCCN2CCN(C)CC2)Cc2cccs2)cc1", "hERG current change (%, negative = inhibition) at 10uM": -65.4}, {"smiles": "Cc1nc2ccccc2c(=O)n1-c1ccc(Cl)c(Cl)c1", "hERG current change (%, negative = inhibition) at 10uM": -8.26}, {"smiles": "CC1(C)C2CCC1(C)C(OC(=O)C[n+]1ccccc1N)C2.[Br-]", "note": "(stereo not shown)", "hERG current change (%, negative = inhibition) at 10uM": -35.3}, {"smiles": "CCOC(=O)c1sc(NC(=O)c2ccncc2)c(C#N)c1C", "hERG current change (%, negative = inhibition) at 10uM": 22.8}, {"smiles": "CC(C)C(NC(=O)OCc1ccccc1)C(=O)OCC(=O)N1CCCCC1", "note": "(stereo not shown)", "hERG current change (%, negative = inhibition) at 10uM": -7.36}, {"smiles": "Cc1ccccc1NC(=O)C(C)O/N=C/c1cccc([N+](=O)[O-])c1", "note": "(stereo not shown)", "hERG current change (%, negative = inhibition) at 10uM": -38.7}, {"smiles": "Cc1ccc(OCCC(=O)OCC(=O)c2c(N)n(CC(C)C)c(=O)n(C)c2=O)cc1", "hERG current change (%, negative = inhibition) at 10uM": -71.9}, {"smiles": "N#Cc1ccc(S(=O)(=O)N2CCCN(c3ccc(C(F)(F)F)cn3)CC2)cc1", "hERG current change (%, negative = inhibition) at 10uM": -73.9}, {"smiles": "COCCCN(Cc1cccs1)S(=O)(=O)c1c[nH]c(C(=O)OC)c1", "hERG current change (%, negative = inhibition) at 10uM": -8.01}, {"smiles": "N#Cc1ccc(CSc2nnc(-c3ccncc3)n2CCc2ccccc2)cc1", "hERG current change (%, negative = inhibition) at 10uM": -74.1}, {"smiles": "O=C(Nc1ccc(Br)cc1)c1cccc(OC(=S)N2CCOCC2)c1", "hERG current change (%, negative = inhibition) at 10uM": 17}, {"smiles": "c1c(C2CCCCC2)n[nH]c1CN1CCCCC1", "hERG current change (%, negative = inhibition) at 10uM": -53.9}, {"smiles": "CCC(C)NC(=S)Nc1ccc2nc(N3CCOCC3)cc(C)c2c1", "note": "(stereo not shown)", "hERG current change (%, negative = inhibition) at 10uM": 5.86}, {"smiles": "S=C(NCc1ccccn1)Nc1ccc(Cl)cc1Cl", "hERG current change (%, negative = inhibition) at 10uM": 6.07}, {"smiles": "COc1ccc(CCNC(=O)C(CC(C)C)NC(N)=O)cc1", "note": "(stereo not shown)", "hERG current change (%, negative = inhibition) at 10uM": 9.22}, {"smiles": "C=CCn1cc(C(=O)NCCOC)c(=O)c2cc(S(=O)(=O)N(CC)CC)ccc21", "hERG current change (%, negative = inhibition) at 10uM": -13.9}, {"smiles": "O=C(CSc1nnc(-c2cccs2)o1)N1CCc2ccccc21", "hERG current change (%, negative = inhibition) at 10uM": -10.5}, {"smiles": "Cn1c(SCC(=O)NCc2ccccc2)nc2c([nH]c3ccccc32)c1=O", "hERG current change (%, negative = inhibition) at 10uM": 8.94}, {"smiles": "COc1cccc(-c2sc3ccc(OC)cc3c2C#CCC(C)O)c1", "note": "(stereo not shown)", "hERG current change (%, negative = inhibition) at 10uM": 25.8}, {"smiles": "COc1cc2ccccc2cc1C(=O)OCC(=O)N(C)c1c(N)n(Cc2ccccc2)c(=O)[nH]c1=O", "hERG current change (%, negative = inhibition) at 10uM": 3.29}, {"smiles": "CCCCOc1ccc(C(O)(CC)CCN2CCOCC2)cc1", "note": "(stereo not shown)", "hERG current change (%, negative = inhibition) at 10uM": -13.4}, {"smiles": "COCCn1c(-c2cccc([N+](=O)[O-])c2)nc2c1c(=O)[nH]c(=O)n2Cc1ccccc1", "hERG current change (%, negative = inhibition) at 10uM": -84.2}, {"smiles": "O=C(CN1C(=O)c2ccccc2C1=O)NCC(=O)OCC(=O)c1ccc(Cl)cc1", "hERG current change (%, negative = inhibition) at 10uM": 16.2}, {"smiles": "CCS(=O)(=O)c1nc(S(=O)(=O)c2ccc(C)cc2)c(NCCCN2CCCC2=O)s1", "hERG current change (%, negative = inhibition) at 10uM": -11.3}, {"smiles": "Cc1ccc(C)c(-c2nnc(NC(=O)Cc3ccccc3)o2)c1", "hERG current change (%, negative = inhibition) at 10uM": 16.1}, {"smiles": "COc1cc(/C(C)=N/NC(=O)CN2CCN(S(=O)(=O)c3ccc(C)cc3)CC2)ccc1O", "hERG current change (%, negative = inhibition) at 10uM": -11.6}, {"smiles": "O=C(N/C(=C\\c1ccc(F)cc1)C(=O)N1CCOCC1)c1ccccc1", "hERG current change (%, negative = inhibition) at 10uM": -32}, {"smiles": "CC(C)C(=O)Nc1nc2cc3c(cc2s1)OCCO3", "hERG current change (%, negative = inhibition) at 10uM": -4.59}, {"smiles": "COc1ccc(OCC(O)CN2CCN(c3ccc(Cl)cc3)CC2)cc1", "note": "(stereo not shown)", "hERG current change (%, negative = inhibition) at 10uM": -30.7}, {"smiles": "Cc1cc(NC(=O)CN2CCCCC2)no1.O=C(O)C(=O)O", "hERG current change (%, negative = inhibition) at 10uM": 18.8}, {"smiles": "CSc1cccc(CN2CCC(Oc3ccc(C(=O)N4CCCCC4)cc3)CC2)c1", "hERG current change (%, negative = inhibition) at 10uM": -25.2}, {"smiles": "CCOc1ccc(C2NCCc3cc(OC)c(OC)cc32)cc1OC", "note": "(stereo not shown)", "hERG current change (%, negative = inhibition) at 10uM": 12.3}, {"smiles": "CC1(C)Cc2c(C#N)c(NCCCO)nc(-c3ccccc3)c2CO1", "hERG current change (%, negative = inhibition) at 10uM": -56}, {"smiles": "CCOc1ccccc1CN1CCN(Cc2cccc3c2OCO3)CC1CCO", "note": "(stereo not shown)", "hERG current change (%, negative = inhibition) at 10uM": -62.6}, {"smiles": "Cc1ccc(N(CC(O)CN2CCCC2)S(=O)(=O)c2ccc(C)cc2)cc1.Cl", "note": "(stereo not shown)", "hERG current change (%, negative = inhibition) at 10uM": -76.4}, {"smiles": "Cc1ccccc1OCC(=O)Nc1ccc(N2CCN(C)CC2)c(Cl)c1", "hERG current change (%, negative = inhibition) at 10uM": -68.8}, {"smiles": "CSCCC(NS(=O)(=O)c1ccccc1)C(=O)OCc1nc2ccsc2c(=O)[nH]1", "note": "(stereo not shown)", "hERG current change (%, negative = inhibition) at 10uM": 2.87}, {"smiles": "NC(=O)CCn1c(C(=O)c2cccc([N+](=O)[O-])c2)c2ccccc2[n+]1[O-]", "hERG current change (%, negative = inhibition) at 10uM": 4.25}, {"smiles": "COc1ccc(N(C(=O)c2ccco2)S(=O)(=O)c2cc(OC)ccc2OC)cc1", "hERG current change (%, negative = inhibition) at 10uM": -19.3}, {"smiles": "COC(=O)C1C(O)=C(C(C)=N)C(=O)CC1(C)C", "note": "(stereo not shown)", "hERG current change (%, negative = inhibition) at 10uM": 22.9}, {"smiles": "COc1ccc(Nc2cc(C)nc(N3CCOCC3)n2)cc1", "hERG current change (%, negative = inhibition) at 10uM": -12.2}]}]}
